Data from PubChem BioAssay (Tox21).
Where “and” joins values, the source holds several entries; their conditions need not be identical. Equal values may be shown once. Records with an inconclusive call do not appear. Where a call stands in place of a potency, no number is given. More than one record can exist for a structure, and the calls need not agree. Calls of active or inactive are those of the source. Unless noted, calls come from the whole dose curve; as a rule, active = well fitted curve in the direction sought with a large enough effect in the repeat runs; inconclusive = weak or mixed curves; inactive = no such curve, though single readings can be large; an effect the other way counts as inactive or inconclusive.

Legend:
[1] = qHTS assay to identify small molecule antagonists of the estrogen receptor alpha (ER-alpha) signaling pathway using the BG1 cell line in the presence of 0.1 nM 17-beta-estradiol - cell viability counter screen (AID 1259241); note: nearly all actives have a fitted effect of over 40% in size; note: potency is the fitted concentration of half-maximal effect
In short: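 The cell line endogenously expresses full-length ER-alpha and carries four EREs driving luciferase. Cells are cultured 5 days hormone-free, treated 22 hr with compounds and 0.1 nM estradiol, then viability is read by fluorescence.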

[2] = qHTS assay to identify small molecule antagonists of the androgen receptor (AR) signaling pathway using the MDA cell line in the presence of 0.5 nM R1881 - cell viability counter screen (AID 1259242); note: nearly all actives have a fitted effect of over 45% in size; note: potency is the fitted concentration of half-maximal effect
In short: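 Cytotoxicity toward MDA-kb2 cells is measured by CellTiter-Fluor live-cell protease fluorescence after 16 hr compound exposure at 37C in the presence of 0.5 nM R1881 stimulator.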

[3] = target: Androgen receptor (Homo sapiens) (UniProt P10275); assay: qHTS assay to identify small molecule antagonists of the androgen receptor (AR) signaling pathway using the MDA cell line in the presence of 0.5 nM R1881 (AID 1259243); note: nearly all actives have a fitted effect of over 50% in size; note: potency is the fitted concentration of half-maximal effect
Androgen receptor (Homo sapiens), sequence (P10275 whole entry, looked up): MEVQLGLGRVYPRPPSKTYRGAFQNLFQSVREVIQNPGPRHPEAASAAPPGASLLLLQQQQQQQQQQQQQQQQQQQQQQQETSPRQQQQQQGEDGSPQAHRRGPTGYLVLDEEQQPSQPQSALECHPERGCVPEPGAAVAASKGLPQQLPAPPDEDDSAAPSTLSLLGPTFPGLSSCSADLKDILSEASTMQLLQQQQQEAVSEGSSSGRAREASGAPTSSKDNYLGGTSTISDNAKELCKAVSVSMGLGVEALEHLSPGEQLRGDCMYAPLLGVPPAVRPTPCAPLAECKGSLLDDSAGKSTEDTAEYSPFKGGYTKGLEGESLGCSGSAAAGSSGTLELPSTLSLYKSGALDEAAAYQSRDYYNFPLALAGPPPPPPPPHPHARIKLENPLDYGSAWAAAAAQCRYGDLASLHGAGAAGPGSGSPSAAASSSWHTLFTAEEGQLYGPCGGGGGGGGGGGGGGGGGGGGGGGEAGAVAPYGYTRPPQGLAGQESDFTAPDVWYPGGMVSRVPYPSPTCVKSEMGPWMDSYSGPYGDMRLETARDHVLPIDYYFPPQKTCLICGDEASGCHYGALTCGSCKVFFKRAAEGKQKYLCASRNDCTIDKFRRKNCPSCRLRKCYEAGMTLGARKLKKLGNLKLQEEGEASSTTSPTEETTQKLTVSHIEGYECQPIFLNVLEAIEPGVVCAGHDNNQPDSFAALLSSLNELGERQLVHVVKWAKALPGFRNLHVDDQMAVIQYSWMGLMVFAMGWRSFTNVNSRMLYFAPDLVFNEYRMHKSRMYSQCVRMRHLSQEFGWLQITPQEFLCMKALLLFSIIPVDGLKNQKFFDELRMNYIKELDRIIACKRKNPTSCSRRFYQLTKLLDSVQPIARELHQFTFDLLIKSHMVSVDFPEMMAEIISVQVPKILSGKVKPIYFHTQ
In short: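 Steps: seed MDA-kb2 cells, incubate 5 hr at 37C; pin-transfer compounds in DMSO; add R1881 to 0.5 nM final; incubate 16 hr; add ONE-Glo, wait 30 min at room temperature; read luminescence.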

[4] = target: Estrogen receptor (Homo sapiens) (UniProt P03372); assay: qHTS assay to identify small molecule antagonists of the estrogen receptor alpha (ER-alpha) signaling pathway using the BG1 cell line in the presence of 0.1 nM 17-beta-estradiol (AID 1259244); note: nearly all actives have a fitted effect of over 50% in size; note: potency is the fitted concentration of half-maximal effect
Estrogen receptor (Homo sapiens), sequence (P03372 whole entry, looked up): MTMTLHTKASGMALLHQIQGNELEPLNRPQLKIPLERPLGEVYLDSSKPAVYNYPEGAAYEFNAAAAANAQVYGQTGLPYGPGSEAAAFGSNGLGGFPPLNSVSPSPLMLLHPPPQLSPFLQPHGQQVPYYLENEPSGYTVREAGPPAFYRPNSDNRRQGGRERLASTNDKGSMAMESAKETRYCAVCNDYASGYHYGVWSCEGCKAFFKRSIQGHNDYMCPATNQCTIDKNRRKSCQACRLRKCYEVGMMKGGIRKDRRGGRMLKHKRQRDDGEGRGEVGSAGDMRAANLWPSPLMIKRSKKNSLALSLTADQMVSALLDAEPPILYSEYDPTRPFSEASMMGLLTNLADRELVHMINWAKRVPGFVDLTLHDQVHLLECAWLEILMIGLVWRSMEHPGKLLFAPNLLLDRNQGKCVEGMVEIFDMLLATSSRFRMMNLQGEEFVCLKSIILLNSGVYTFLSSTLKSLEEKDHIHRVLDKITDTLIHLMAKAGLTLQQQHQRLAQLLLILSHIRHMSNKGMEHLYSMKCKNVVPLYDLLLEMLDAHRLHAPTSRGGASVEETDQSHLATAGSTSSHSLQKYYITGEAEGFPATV
In short: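 After 5 days in hormone-depleted medium (charcoal-stripped serum, no phenol red), VM7Luc4E2 cells were seeded, incubated 24 h, then co-treated with compound and 0.1 nM (final) estradiol for 22 h before luminescence detection.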

[5] = qHTS assay to identify small molecule HDAC inhibitors (AID 1259364); note: top concentration of the series differs between compounds; nearly all actives have a fitted effect of over 45% in size
In short: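 Homogeneous cell-based luminescent assay of endogenous class I/II HDAC activity; HCT-116 cells, 2 h compound exposure, 30 min HDAC-Glo development at RT.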

[6] = qHTS assay to identify small molecule HDAC inhibitors - cell viability counter screen (AID 1259365); note: nearly all actives have a fitted effect of over 50% in size; note: potency is the fitted concentration of half-maximal effect; for activity change, negative = cytotoxicity: series mostly up to about 92 µM
In short: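 Viability readout: CellTiter-Glo luminescence. Wild-type HCT-116 cells, 2hr compound treatment following overnight attachment at 37 C.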

[7] = qHTS assay to identify small molecule agonists of the sonic hedgehog signaling (Shh) pathway (AID 1259368; calls by dose curve;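 note: NIH/3T3-derived 3T3Gli1-Luc cells carrying a stable Gli1-driven firefly luciferase reporter; series mostly up to about 92 µM; nearly all actives have a fitted effect of over 15% in size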)
In short: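 Steps: seed 3T3 Gli1-Luc cells, incubate 4 hr at 37 C, pin-transfer compounds in DMSO alongside a positive control, incubate 24 hr, add luciferase detection reagent, wait 30 min at room temperature, read luminescence.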

[8] = qHTS assay to identify small molecule agonists of the sonic hedgehog signaling (Shh) pathway - cell viability counter screen (AID 1259366); note: nearly all actives have a fitted effect of over 50% in size; note: potency is the fitted concentration of half-maximal effect
In short: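 Viability measured fluorometrically (CellTiter-Fluor, 1hr, 37C) in 3T3 Gli1-Luc reporter cells after 23hr compound exposure within a 24hr incubation at 37C/5% CO2.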

[9] = qHTS assay to identify small molecule antagonists of the sonic hedgehog signaling (Shh) pathway - cell viability counter screen (AID 1259367); note: nearly all actives have a fitted effect of over 55% in size; note: potency is the fitted concentration of half-maximal effect
In short: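 NIH/3T3-derived Gli1-Luc reporter cells, 2,000/well, plated 4 hr before compound addition, then stimulated with conditioned medium for 24 hr at 37C. Viability measured in the same wells by CellTiter-Fluor fluorescence, reagent added at 23 hr for 1 hr.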

[10] = qHTS assay to identify small molecule phospholipidosis (PLD) inducers (AID 1259344; active = well fitted curve in the direction sought with a large enough effect; an effect the other way counts as inactive or inconclusive)
In short: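 HepG2 cells, 900/well, treated with compound plus LipidTOX Red for 24 h at 37 C; amiodarone positive and DMSO negative controls. Fixed with paraformaldehyde/Hoechst, then high-content imaging scored LipidTOX pit count and integrated intensity per well and per cell.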

SMILES | Potency [1] | Potency [2] | Potency [3] | Potency [4] | Potency [5] | Potency [6] | Potency [7] | Potency [8] | Potency [9] | outcome [10] | activity change, negative = cytotoxicity [1] | activity change, negative = inhibition [5] | activity change [7]
N#Cc1c2ccccc2cc2ccccc12 | inactive | inactive | 10.8 µM (active) | inactive | inactive | inactive | inactive |  |  |  |  |  | 
CCOP(=O)(OCC)Oc1nc(Cl)c(Cl)cc1Cl | inactive | inactive | inactive |  |  | inactive | inactive | inactive | inactive |  |  |  | 
CCO/N=C(\CC)C1=C(O)CC(c2c(C)cc(C)cc2C)CC1=O (stereo unspecified) | inactive | inactive |  | inactive | inactive | inactive | inactive | inactive | inactive |  |  |  | 
CC(C)C(Br)C(=O)NC(N)=O (stereo unspecified) | inactive | inactive |  | inactive | inactive | inactive | inactive | inactive | inactive | inactive |  |  | 
CC(=O)[O][Pb]([c]1ccccc1)([c]1ccccc1)[c]1ccccc1 | 21.7 µM (active) | 6.11 µM (active) | 0.969 µM (active) | inactive |  | 61.1 µM (active) | inactive | 486 nM (active) | 0.77 µM (active) |  |  |  | 
O=S1OCC2C(CO1)C1(Cl)C(Cl)=C(Cl)C2(Cl)C1(Cl)Cl (stereo unspecified) | inactive | inactive | 48.6 µM (active) and 54.4 µM (active) | inactive | inactive | inactive | inactive |  | 48.5 µM (active) |  |  |  | 
Cc1nn(-c2cc(NS(C)(=O)=O)c(Cl)cc2Cl)c(=O)n1C(F)F | inactive | inactive | inactive |  | inactive | inactive | inactive | inactive | inactive |  |  |  | 
O=NN(CCO)CCO | inactive | inactive | inactive |  | inactive | inactive | inactive | inactive | inactive |  |  |  | 
CC(C)(C)c1ccc(OP(=O)(Oc2ccccc2)Oc2ccccc2)cc1 | inactive | inactive |  | inactive | inactive | inactive | inactive | inactive | inactive |  |  |  | 
[O]=[Cr](=[O])([OH])[O][Cr](=[O])(=[O])[OH] | inactive | inactive | 30.9 µM (active) and 54.4 µM (active) |  | inactive | inactive | inactive | 30.9 µM (active) and 30.6 µM (active) | 21.9 µM (active) and 30.6 µM (active) | inactive |  |  | 
COc1c2c(cc3c1OCO3)CCN(C)C2 | inactive | inactive |  | inactive | inactive | inactive | inactive | inactive | inactive | inactive |  |  | 
CCOC(=O)Cc1ccccc1 | inactive | inactive | inactive | inactive | inactive | inactive | inactive | inactive | inactive |  |  |  | 
O=C1C2(Cl)C3(Cl)C4(Cl)C(Cl)(Cl)C5(Cl)C3(Cl)C1(Cl)C5(Cl)C24Cl (stereo unspecified) | inactive | 60.1 µM (active) | inactive and 65.7 µM (active) |  | inactive | inactive | inactive | 26900 nM (active) | 37.9 µM (active) and 58.5 µM (active) |  |  |  | 
COP(=O)(OC)O/C(=C\Cl)c1cc(Cl)c(Cl)cc1Cl | inactive | inactive | 68.6 µM (active) |  | inactive | inactive | inactive | inactive | inactive |  |  |  | 
CCC[CH2][Sn]([CH2]CCC)([CH2]CCC)[O][Sn]([CH2]CCC)([CH2]CCC)[CH2]CCC |  | 0.533 µM (active) | 0.189 µM (active) | 377 nM (active) |  |  |  | 212 nM (active) | 0.377 µM (active) |  | -23.5% [at 8.39 µM] (inactive) | 2.24% [at 8.39 µM] (inactive) | -10.2% [at 8.39 µM, stronger effect = higher value] (inactive)
ClC1=C(Cl)[C@]2(Cl)[C@@H]3[C@H]4C[C@H]([C@@H]5O[C@H]45)[C@@H]3[C@@]1(Cl)C2(Cl)Cl | inactive | inactive |  | inactive | inactive | inactive | inactive |  | 68.5 µM (active) | inactive |  |  | 
O=C(CCCCl)c1ccc(F)cc1 | inactive | inactive | inactive | inactive | inactive | inactive | inactive | inactive | inactive |  |  |  | 
Cc1cccc(Cc2cnc[nH]2)c1C | inactive | inactive |  | inactive | inactive | inactive | inactive | inactive | inactive | inactive |  |  | 
[O]=[Cr][O][Cr]=[O] | inactive | inactive |  | inactive | inactive | inactive | inactive | inactive | inactive |  |  |  | 
C[C@@H]1CC2=CC(=O)CC[C@@H]2[C@H]2CC[C@@]3(C)[C@@H](CC[C@]3(C)O)[C@@H]21 | inactive | inactive | inactive |  | inactive | inactive | inactive | inactive | inactive |  |  |  | 
CN(C)C(=S)SSC(=S)N(C)C | 676 nM (active) and 6.86 µM (active) and 266 nM (active) | 214 nM (active) and 217 nM (active) | 107 nM (active) and 172 nM (active) and 188 nM (active) | 191 nM (active) and 273 nM (active) and 237 nM (active) | inactive | inactive | inactive | 427 nM (active) and 545 nM (active) and 422 nM (active) | 191 nM (active) and 611 nM (active) and 1.19 µM (active) | inactive |  |  | 
CC(Cc1ccc(O)cc1)NCC(O)c1cc(O)cc(O)c1 (stereo unspecified) | inactive | inactive |  | inactive | inactive | inactive | inactive | 8410 nM (active) | 10.6 µM (active) | inactive |  |  | 
C[C@]12CC[C@H]3[C@@H](CCC4=CC(=O)CC[C@@H]43)[C@@H]1CC[C@@H]2OC(=O)CCc1ccco1 | inactive | inactive | inactive |  | inactive | inactive | inactive | inactive | inactive |  |  |  | 
